“And” between values parts separate entries of the source, which are not always exact repeats. Equal entries are not always repeated. Inconclusive results are not listed. A call without a number means that no potency is given here. The source made the active and inactive calls. Unless noted, calls follow the shape of the dose curve; as a rule, active = well fitted curve in the direction sought with a large enough effect; inconclusive = small, poorly fitted or top-dose-only effect, or another doubt; inactive = no such curve, though single readings can be large; an effect the other way counts as inactive or inconclusive.
Key:
[1] = target: T1, Tyrosine-protein phosphatase non-receptor type substrate 1 (Homo sapiens) + Leukocyte surface antigen CD47 (Homo sapiens) (UniProt P78324+Q08722); test: CD47-SIRPalpha protein protein interaction - LANCE assay qHTS validation (AID 1347057; active = well fitted curve in the direction sought with a large enough effect in the signal ratio, with a control signal flat, not every such curve was filed as active; the % refers to the signal ratio; also: series mostly up to about 38 µM)
Method in brief: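 First, His-tagged CD47 and Eu-labelled anti-His antibody met the compound for 30 min; next, site-specifically biotinylated SIRPalpha was added for 30 min; finally streptavidin-APC was added before reading the TR-FRET ratio.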

[2] = target: T1, Tyrosine-protein phosphatase non-receptor type substrate 1 (Homo sapiens) + Leukocyte surface antigen CD47 (Homo sapiens); test: CD47-SIRPalpha protein protein interaction - HTRF assay qHTS validation (AID 1347058; active = well fitted curve in the direction sought with a large enough effect in the signal ratio, not every such curve was filed as active; the % refers to the signal ratio;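 also: recombinant soluble extracellular CD47 with His tag and biotinylated SIRPalpha domains; series mostly up to about 38 µM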)
Method in brief: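 TR-FRET read (Ch1/Ch2 ratio) of soluble extracellular CD47 and Avi-biotinylated SIRPalpha domains in PBS pH 7.4 with 0.05% IGEPAL; 7-point compound titration. Sequential 30 min room-temperature steps; non-biotinylated SIRPalpha as control inhibitor.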

[3] = target: T1, Tyrosine-protein phosphatase non-receptor type substrate 1 (Homo sapiens) + Leukocyte surface antigen CD47 (Homo sapiens); test: CD47-SIRPalpha protein protein interaction - Alpha assay qHTS validation (AID 1347059);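 also: bead proximity luminescence from CD47 binding SIRPalpha after compound preincubation with SIRPalpha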
Method in brief: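 Biotinylated Avi-tagged SIRPalpha (25 nM) preincubated 30 min with compound, then His-tagged CD47 (12.5 nM) added 30 min; AlphaScreen with Ni-NTA acceptor and streptavidin donor beads. PBS pH 7.4, 0.05% IGEPAL, room temperature; 7-point titrations.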

[4] = target: Parathyroid hormone/parathyroid hormone-related peptide receptor (Homo sapiens) (UniProt Q03431); test: qHTS for PTHR1 Agonists: Optimization Screen against the NCGC LOPAC library (AID 1347079);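 also: GloSensor cAMP luminescence in HEK-293 GP2 cells expressing human PTHR1 with IBMX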
Method in brief: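 Compounds were tested across a qHTS titration. PTHR1-expressing GP2 cells report cAMP rises via GloSensor luminescence after 1 hr compound exposure at 37C with IBMX present.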

[5] = qHTS of pediatric cancer cell lines to identify multiple opportunities for drug repurposing: Primary screen for TC32 cells (AID 1347089); also: nearly all actives have a fitted effect of over 60% in size
Method in brief: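 Luminescent CellTiter-Glo read-out of metabolically active TC32 cells after 48 h compound exposure. Primary: MIPE 11-point, 0.78 nM–46 µM; NPC 8-point, 0.59 nM–46 µM. Confirmatory: 11-point dilutions.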

[6] = qHTS of pediatric cancer cell lines to identify multiple opportunities for drug repurposing: Primary screen for DAOY cells (AID 1347090); also: nearly all actives have a fitted effect of over 55% in size; also: potency is read from the fitted curve at half-maximal effect
Method in brief: (§1)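 Viability measured as metabolically active cells via CellTiter-Glo luminescence following 48 hours of compound exposure, 11-point dilutions in confirmatory testing. 500-1,000 cells/well plated 5 hours before dosing; controls were DMSO and 2.3 µM bortezomib.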

[7] = qHTS of pediatric cancer cell lines to identify multiple opportunities for drug repurposing: Primary screen for A673 cells (AID 1347092); also: nearly all actives have a fitted effect of over 45% in size; also: potency is read from the fitted curve at half-maximal effect
Method in brief: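 A673 cells (500-1,000 cells/well in growth media) were pre-incubated 5 h at 37 degrees C, then exposed to compounds for 48 h. Viability was read as CellTiter-Glo luminescence; concentration-response curves came directly from the primary screen.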

[8] = qHTS of pediatric cancer cell lines to identify multiple opportunities for drug repurposing: Primary screen for SJ-GBM2 cells (AID 1347091); also: potency is read from the fitted curve at half-maximal effect
Method in brief: as §1

[9] = qHTS of pediatric cancer cell lines to identify multiple opportunities for drug repurposing: Primary screen for SK-N-MC cells (AID 1347093); also: potency is read from the fitted curve at half-maximal effect
Method in brief: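 Metabolically active cells were quantified by ATP-dependent luminescence (CellTiter-Glo, 15 min at room temperature) following 48 h treatment. Cells had been plated at 500-1,000 per well and settled for 5 h beforehand.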

Parathyroid hormone/parathyroid hormone-related peptide receptor (Homo sapiens), sequence (Q03431 whole entry, looked up): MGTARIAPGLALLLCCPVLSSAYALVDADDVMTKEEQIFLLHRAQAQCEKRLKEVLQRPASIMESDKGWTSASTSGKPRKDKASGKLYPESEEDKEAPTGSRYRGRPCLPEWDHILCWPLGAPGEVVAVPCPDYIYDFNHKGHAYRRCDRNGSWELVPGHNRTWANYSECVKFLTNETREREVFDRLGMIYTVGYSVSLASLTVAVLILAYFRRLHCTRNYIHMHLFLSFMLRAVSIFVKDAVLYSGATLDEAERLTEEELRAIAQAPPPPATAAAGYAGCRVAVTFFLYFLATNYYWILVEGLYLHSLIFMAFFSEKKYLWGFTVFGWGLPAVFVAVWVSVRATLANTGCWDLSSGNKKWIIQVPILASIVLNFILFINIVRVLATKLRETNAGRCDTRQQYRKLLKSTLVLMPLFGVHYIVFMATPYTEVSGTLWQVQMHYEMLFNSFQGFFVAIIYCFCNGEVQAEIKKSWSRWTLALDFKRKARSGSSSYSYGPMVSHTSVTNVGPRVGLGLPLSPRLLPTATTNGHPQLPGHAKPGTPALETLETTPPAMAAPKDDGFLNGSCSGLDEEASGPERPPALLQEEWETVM
T1 sequence (P78324 whole entry, looked up): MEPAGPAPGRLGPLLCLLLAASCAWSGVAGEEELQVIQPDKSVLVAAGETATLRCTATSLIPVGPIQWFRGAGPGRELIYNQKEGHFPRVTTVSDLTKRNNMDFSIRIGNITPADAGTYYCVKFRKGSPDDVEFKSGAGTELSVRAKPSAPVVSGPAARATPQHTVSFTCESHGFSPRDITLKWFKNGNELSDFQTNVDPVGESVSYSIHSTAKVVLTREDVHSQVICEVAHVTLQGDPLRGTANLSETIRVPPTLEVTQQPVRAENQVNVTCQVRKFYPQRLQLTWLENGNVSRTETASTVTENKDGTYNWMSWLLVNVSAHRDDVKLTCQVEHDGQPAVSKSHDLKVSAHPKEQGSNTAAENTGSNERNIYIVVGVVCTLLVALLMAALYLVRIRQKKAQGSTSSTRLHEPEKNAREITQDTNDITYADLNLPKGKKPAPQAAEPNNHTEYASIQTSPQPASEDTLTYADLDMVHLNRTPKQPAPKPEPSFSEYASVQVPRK
T1 sequence (Q08722 whole entry, looked up): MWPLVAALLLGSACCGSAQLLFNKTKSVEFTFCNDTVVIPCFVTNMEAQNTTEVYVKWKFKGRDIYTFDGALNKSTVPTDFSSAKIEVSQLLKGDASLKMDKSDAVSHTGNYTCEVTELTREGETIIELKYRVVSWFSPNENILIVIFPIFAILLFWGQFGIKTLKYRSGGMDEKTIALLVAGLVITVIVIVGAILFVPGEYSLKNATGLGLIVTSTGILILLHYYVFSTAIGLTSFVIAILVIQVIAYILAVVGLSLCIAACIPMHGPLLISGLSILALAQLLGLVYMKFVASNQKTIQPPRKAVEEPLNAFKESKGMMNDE

Structure (SMILES) | outcome [1] | outcome [2] | Potency [3] | Potency [4] | Potency [5] | Potency [6] | Potency [7] | Potency [8] | Potency [9]
CCCNCC(O)COc1ccccc1C(=O)CCc1ccccc1 (configuration not stated) | inactive | inactive | inactive | inactive | inactive | inactive | inactive |  | 
CC1(CN2CCC(n3c(=O)[nH]c4ccccc43)CC2)OCc2ccccc2-n2cccc21 (configuration not stated) |  |  |  |  | inactive | inactive |  | inactive | 33200 nM (active)
Cc1ccccc1N1C(=O)c2cc(S(N)(=O)=O)c(Cl)cc2NC1C (configuration not stated) |  |  |  | inactive | inactive | inactive | inactive | inactive | inactive
CCc1cccc2c3c([nH]c12)C(CC)(CC(=O)O)OCC3 (configuration not stated) | inactive | inactive | inactive | inactive | inactive | inactive | inactive | inactive | inactive
CC#C[C@]1(O)CC[C@H]2[C@@H]3CCC4=CC(=O)CCC4=C3[C@@H](c3ccc(N(C)C)cc3)C[C@@]21C | inactive |  |  | inactive |  | 469 nM (active) | 26.6 µM (active) and 118 nM (active) | 1050 nM (active) | 118 nM (active)

From PubChem BioAssay (NCATS)
